Results taken from PubChem BioAssay (NCI).
The panel holds about 83,000 compounds, 20% with a hit somewhere; the sample as a whole holds those more often.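 Step 1: grow cells in 96-well plates. Step 2: add test compound at a single concentration. Step 3: incubate 48 h. Step 4: record percent growth.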 Active and inactive are the calls of the source. The calls were made as follows: active = growth percent below 10; inactive = the rest.

Tests used:
Test in all cases: NCI-60 one-dose screen, 48 h (100 = growth as untreated, 0 = no growth, -100 = all killed)
Details in all cases: 10 µM unless noted
SR leukemia = system: SR leukemia
RPMI-8226 leukemia = system: RPMI-8226 leukemia
OVCAR-8 ovarian = system: OVCAR-8 ovarian
OVCAR-5 ovarian = system: OVCAR-5 ovarian
OVCAR-4 ovarian = system: OVCAR-4 ovarian
SK-OV-3 ovarian = system: SK-OV-3 ovarian
IGROV1 ovarian = system: IGROV1 ovarian
OVCAR-3 ovarian = system: OVCAR-3 ovarian
HS 578T breast = system: HS 578T breast
NCI/ADR-RES ovarian = system: NCI/ADR-RES ovarian
T-47D breast = system: T-47D breast
BT-549 breast = system: BT-549 breast
MDA-MB-435 melanoma = system: MDA-MB-435 melanoma
SW-620 colon = system: SW-620 colon
MCF7 breast = system: MCF7 breast
HCT-116 colon = system: HCT-116 colon
HCC-2998 colon = system: HCC-2998 colon
KM12 colon = system: KM12 colon

Measured: growth

CNCCCn1c2c(c3ccc([N+](=O)[O-])cc3c1=O)C(=O)c1cc(OC)cnc1-2
active: SR leukemia 2.17% | RPMI-8226 leukemia -25.9% | OVCAR-8 ovarian -14.9% | OVCAR-5 ovarian 1.76% | OVCAR-4 ovarian -25.9% | SK-OV-3 ovarian -15.8% | IGROV1 ovarian 0.722% | OVCAR-3 ovarian -45.1% | NCI/ADR-RES ovarian -28.8% | T-47D breast -7.15% | BT-549 breast -25.6% | MDA-MB-435 melanoma -76.7% | SW-620 colon -34.1% | MCF7 breast 0.912% | HCT-116 colon -53.9% | KM12 colon -4.18%
inactive: HS 578T breast 15.6% | HCC-2998 colon 11.1%

Clc1nc(Cl)c2c3c(sc2n1)CCCC3
active: SR leukemia -36.4% | RPMI-8226 leukemia 1.89% | OVCAR-3 ovarian -35.9%
inactive: OVCAR-8 ovarian 39.8% | OVCAR-5 ovarian 96.5% | OVCAR-4 ovarian 44.1% | SK-OV-3 ovarian 107% | IGROV1 ovarian 38.4% | HS 578T breast 76.2% | NCI/ADR-RES ovarian 99.7% | T-47D breast 38.4% | BT-549 breast 13.3% | MDA-MB-435 melanoma 49.3% | SW-620 colon 34.3% | MCF7 breast 30.7% | HCT-116 colon 12.5% | HCC-2998 colon 97.6% | KM12 colon 74.2%

O=C1C[C@H](Sc2nc(-c3ccc(F)cc3)cc(C(F)(F)F)n2)[C@H]2CO[C@@H]1O2
inactive: SR leukemia 17.9% | RPMI-8226 leukemia 96.9% | OVCAR-8 ovarian 97.4% | OVCAR-5 ovarian 105% | OVCAR-4 ovarian 108% | SK-OV-3 ovarian 108% | IGROV1 ovarian 115% | OVCAR-3 ovarian 91.6% | HS 578T breast 109% | NCI/ADR-RES ovarian 106% | T-47D breast 62.3% | BT-549 breast 111% | MDA-MB-435 melanoma 102% | SW-620 colon 67.5% | MCF7 breast 46.4% | HCT-116 colon 75.6% | HCC-2998 colon 105% | KM12 colon 101%

COc1cnc2c(c1)C(=O)c1c-2n(CCCN2CCCC2)c(=O)c2cc([N+](=O)[O-])ccc12
active: SR leukemia -1.06% | RPMI-8226 leukemia -34.1% | OVCAR-8 ovarian -37.2% | OVCAR-5 ovarian -28.4% | SK-OV-3 ovarian -9.51% | IGROV1 ovarian -5.7% | OVCAR-3 ovarian -72.4% | NCI/ADR-RES ovarian -20.2% | MDA-MB-435 melanoma 2.83% | SW-620 colon -19.3% | MCF7 breast 3.81% | HCT-116 colon -67.5% | KM12 colon -33.3%
inactive: OVCAR-4 ovarian 10.4% | HS 578T breast 35.1% | T-47D breast 24.5% | BT-549 breast 18.2% | HCC-2998 colon 16.2%

COc1cc2c(cc1O)CCc1cc(O)cc(OC)c1-2
inactive: SR leukemia 77.4% | RPMI-8226 leukemia 75.5% | OVCAR-8 ovarian 88.1% | OVCAR-5 ovarian 109% | OVCAR-4 ovarian 94.9% | SK-OV-3 ovarian 96.9% | IGROV1 ovarian 105% | OVCAR-3 ovarian 95.6% | HS 578T breast 83.3% | NCI/ADR-RES ovarian 99% | T-47D breast 98% | BT-549 breast 79.9% | MDA-MB-435 melanoma 96.2% | SW-620 colon 109% | MCF7 breast 97.8% | HCT-116 colon 93.7% | HCC-2998 colon 110% | KM12 colon 97.4%

CCOC(=S)SCc1ccc(Cl)cc1
inactive: SR leukemia 80.2% | RPMI-8226 leukemia 108% | OVCAR-8 ovarian 101% | OVCAR-5 ovarian 95.6% | OVCAR-4 ovarian 95.6% | SK-OV-3 ovarian 150% | IGROV1 ovarian 104% | OVCAR-3 ovarian 94.4% | HS 578T breast 107% | NCI/ADR-RES ovarian 105% | T-47D breast 120% | BT-549 breast 96.3% | MDA-MB-435 melanoma 101% | SW-620 colon 101% | MCF7 breast 103% | HCT-116 colon 92.3% | HCC-2998 colon 131% | KM12 colon 108%

O=C(O)c1ccccc1Nc1cccc(S(F)(F)(F)(F)F)c1
inactive: SR leukemia 99.1% | RPMI-8226 leukemia 100% | OVCAR-8 ovarian 98.9% | OVCAR-5 ovarian 115% | OVCAR-4 ovarian 102% | SK-OV-3 ovarian 87.4% | IGROV1 ovarian 99.8% | OVCAR-3 ovarian 95% | HS 578T breast 99.2% | NCI/ADR-RES ovarian 106% | T-47D breast 85.8% | BT-549 breast 106% | MDA-MB-435 melanoma 101% | SW-620 colon 94% | MCF7 breast 93.1% | HCT-116 colon 98.3% | HCC-2998 colon 108% | KM12 colon 100%

COC1=CC(=O)C(OC)=C(OC)C1=O
inactive: SR leukemia 36.5% | RPMI-8226 leukemia 67.1% | OVCAR-8 ovarian 101% | OVCAR-5 ovarian 107% | OVCAR-4 ovarian 77.4% | SK-OV-3 ovarian 92.5% | IGROV1 ovarian 113% | OVCAR-3 ovarian 104% | HS 578T breast 95.5% | NCI/ADR-RES ovarian 100% | T-47D breast 97% | BT-549 breast 101% | MDA-MB-435 melanoma 97.5% | SW-620 colon 101% | MCF7 breast 90.6% | HCT-116 colon 92.3% | HCC-2998 colon 117% | KM12 colon 110%
